{
  "source": "the supplement of paper PMC11732987",
  "about": "“Enantioselective OTUD7B fragment discovery through chemoproteomics screening and high-throughput optimisation” (Communications Chemistry, 2025)",
  "assay_in_all_cases": "log2 ratio of Biotin-Ahx-Ub-VS probe labelling (fragment/DMSO); higher = less target engagement (more negative = stronger competition), active = hit call of the paper (q ≤ 0.05, log2 ratio ≤ -1)",
  "conditions_in_all_cases": "compound concentration: 200 uM; treatment time: 3 h",
  "key": {"OTUD6B": {"target": "T1, OTUD6B (UniProt Q8N6M0)", "T1 sequence (whole entry)": "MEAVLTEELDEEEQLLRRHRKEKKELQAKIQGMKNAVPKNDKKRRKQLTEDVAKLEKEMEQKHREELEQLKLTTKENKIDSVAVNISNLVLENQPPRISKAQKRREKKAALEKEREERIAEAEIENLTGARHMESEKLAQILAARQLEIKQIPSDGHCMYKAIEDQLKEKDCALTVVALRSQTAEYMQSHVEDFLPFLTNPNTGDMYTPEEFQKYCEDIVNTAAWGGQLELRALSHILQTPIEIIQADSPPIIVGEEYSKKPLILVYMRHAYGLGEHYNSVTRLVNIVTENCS", "outline": "(§1)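 Fragment (200 µM) or vehicle was incubated for 3 h with triplicate HEK293T lysate samples of 495 µg, which were then treated with Biotin-Ahx-Ub-VS at 0.5 µM final for 1 h. Labelled DUBs were enriched on NeutrAvidin, digested with LysC and trypsin, and analysed by diaPASEF LC-MS/MS. Values are average log2 fragment/vehicle ratios from an unpaired t-test on global-median-normalised Spectronaut label-free quantities, using proteins with ≥2 unique peptides.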"}, "OTUD7B": {"target": "T2, OTUD7B (UniProt Q6GQQ9)", "T2 sequence (whole entry)": "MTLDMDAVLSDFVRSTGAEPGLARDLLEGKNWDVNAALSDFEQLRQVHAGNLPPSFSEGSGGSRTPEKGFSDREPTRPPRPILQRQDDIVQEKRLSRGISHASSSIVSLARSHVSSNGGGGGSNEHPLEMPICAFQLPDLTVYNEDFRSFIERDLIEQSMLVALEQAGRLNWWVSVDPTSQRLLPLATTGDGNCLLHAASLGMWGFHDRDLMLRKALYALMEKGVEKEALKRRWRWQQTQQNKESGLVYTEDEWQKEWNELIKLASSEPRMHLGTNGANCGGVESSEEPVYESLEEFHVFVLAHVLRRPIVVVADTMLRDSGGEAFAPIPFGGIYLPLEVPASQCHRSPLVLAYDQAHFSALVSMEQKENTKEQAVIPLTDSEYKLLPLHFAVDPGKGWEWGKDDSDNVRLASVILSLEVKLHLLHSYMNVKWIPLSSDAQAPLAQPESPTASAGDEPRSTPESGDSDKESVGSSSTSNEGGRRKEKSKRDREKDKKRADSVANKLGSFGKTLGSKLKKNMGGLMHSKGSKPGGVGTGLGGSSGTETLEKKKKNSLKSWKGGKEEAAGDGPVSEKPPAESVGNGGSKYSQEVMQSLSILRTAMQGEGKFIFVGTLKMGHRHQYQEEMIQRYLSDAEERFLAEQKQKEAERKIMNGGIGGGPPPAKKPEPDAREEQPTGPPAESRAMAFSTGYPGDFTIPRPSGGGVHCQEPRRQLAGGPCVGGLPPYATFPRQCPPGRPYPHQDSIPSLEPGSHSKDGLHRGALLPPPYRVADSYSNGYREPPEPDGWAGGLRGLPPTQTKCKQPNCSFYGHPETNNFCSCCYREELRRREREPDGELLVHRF", "outline": "as §1"}, "PRPF8": {"target": "PRPF8 (UniProt Q6P2Q9)", "outline": "as §1"}, "PSMD7": {"target": "T3, PSMD7 (UniProt P51665)", "T3 sequence (whole entry)": "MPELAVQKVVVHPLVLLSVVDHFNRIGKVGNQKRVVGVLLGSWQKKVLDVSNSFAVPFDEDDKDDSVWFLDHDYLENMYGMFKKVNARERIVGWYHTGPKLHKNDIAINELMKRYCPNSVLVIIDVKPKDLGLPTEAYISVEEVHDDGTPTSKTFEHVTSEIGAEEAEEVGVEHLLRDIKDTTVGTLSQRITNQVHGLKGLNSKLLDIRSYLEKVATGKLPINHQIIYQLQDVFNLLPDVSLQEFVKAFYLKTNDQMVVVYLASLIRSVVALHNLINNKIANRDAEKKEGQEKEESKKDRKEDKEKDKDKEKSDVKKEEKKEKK", "outline": "as §1"}, "UCHL1": {"target": "UCHL1 (UniProt P09936)", "sequence (P09936 whole entry, looked up)": "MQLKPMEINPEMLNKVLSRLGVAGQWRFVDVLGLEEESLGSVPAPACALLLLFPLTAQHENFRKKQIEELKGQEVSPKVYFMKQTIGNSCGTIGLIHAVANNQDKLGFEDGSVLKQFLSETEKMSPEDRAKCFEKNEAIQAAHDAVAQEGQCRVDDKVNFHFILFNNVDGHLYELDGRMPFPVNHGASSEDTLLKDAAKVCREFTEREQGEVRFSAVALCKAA", "outline": "as §1"}, "UCHL3": {"target": "T4, UCHL3 (UniProt P15374)", "T4 sequence (whole entry)": "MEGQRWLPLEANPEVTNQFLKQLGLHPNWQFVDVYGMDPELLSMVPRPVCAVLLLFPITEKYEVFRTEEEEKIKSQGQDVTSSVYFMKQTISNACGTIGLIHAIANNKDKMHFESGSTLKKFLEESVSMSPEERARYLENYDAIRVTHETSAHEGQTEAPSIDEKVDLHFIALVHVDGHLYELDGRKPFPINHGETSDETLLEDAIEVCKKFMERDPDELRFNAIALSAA", "outline": "as §1"}, "UCHL5": {"target": "T5, UCHL5 (UniProt Q9Y5K5)", "T5 sequence (whole entry)": "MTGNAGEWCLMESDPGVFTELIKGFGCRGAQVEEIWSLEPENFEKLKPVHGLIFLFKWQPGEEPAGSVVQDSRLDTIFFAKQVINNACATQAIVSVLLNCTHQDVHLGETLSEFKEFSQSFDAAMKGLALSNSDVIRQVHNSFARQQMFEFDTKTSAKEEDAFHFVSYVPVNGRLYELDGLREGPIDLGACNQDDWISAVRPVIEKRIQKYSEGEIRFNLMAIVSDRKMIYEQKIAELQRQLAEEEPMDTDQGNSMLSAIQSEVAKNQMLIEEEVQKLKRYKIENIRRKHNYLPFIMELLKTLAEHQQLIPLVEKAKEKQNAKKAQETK", "outline": "as §1"}, "USP10": {"target": "USP10 (UniProt Q14694)", "sequence (Q14694 whole entry)": "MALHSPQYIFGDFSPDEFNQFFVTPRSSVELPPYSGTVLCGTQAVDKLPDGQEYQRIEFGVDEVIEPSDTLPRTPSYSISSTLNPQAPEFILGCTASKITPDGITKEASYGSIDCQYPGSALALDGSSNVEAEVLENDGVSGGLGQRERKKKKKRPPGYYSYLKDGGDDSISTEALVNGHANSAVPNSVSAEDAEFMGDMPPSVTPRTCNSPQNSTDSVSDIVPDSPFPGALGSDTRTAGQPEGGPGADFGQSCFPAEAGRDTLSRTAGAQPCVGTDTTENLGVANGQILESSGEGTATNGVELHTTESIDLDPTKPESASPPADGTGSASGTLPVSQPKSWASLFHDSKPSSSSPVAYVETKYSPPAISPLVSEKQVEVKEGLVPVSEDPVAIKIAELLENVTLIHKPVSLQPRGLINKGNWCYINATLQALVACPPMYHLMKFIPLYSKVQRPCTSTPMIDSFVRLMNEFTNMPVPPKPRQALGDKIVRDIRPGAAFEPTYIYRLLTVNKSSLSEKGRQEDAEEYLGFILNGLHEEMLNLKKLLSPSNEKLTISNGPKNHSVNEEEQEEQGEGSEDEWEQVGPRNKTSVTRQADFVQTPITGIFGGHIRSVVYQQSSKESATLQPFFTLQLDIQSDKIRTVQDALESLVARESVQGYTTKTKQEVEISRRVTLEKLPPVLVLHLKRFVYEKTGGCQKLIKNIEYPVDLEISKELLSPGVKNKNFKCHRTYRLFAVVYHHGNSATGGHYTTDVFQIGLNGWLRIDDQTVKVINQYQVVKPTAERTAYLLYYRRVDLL", "outline": "as §1"}, "USP15": {"target": "T6, USP15 (UniProt Q9Y4E8)", "T6 sequence (whole entry)": "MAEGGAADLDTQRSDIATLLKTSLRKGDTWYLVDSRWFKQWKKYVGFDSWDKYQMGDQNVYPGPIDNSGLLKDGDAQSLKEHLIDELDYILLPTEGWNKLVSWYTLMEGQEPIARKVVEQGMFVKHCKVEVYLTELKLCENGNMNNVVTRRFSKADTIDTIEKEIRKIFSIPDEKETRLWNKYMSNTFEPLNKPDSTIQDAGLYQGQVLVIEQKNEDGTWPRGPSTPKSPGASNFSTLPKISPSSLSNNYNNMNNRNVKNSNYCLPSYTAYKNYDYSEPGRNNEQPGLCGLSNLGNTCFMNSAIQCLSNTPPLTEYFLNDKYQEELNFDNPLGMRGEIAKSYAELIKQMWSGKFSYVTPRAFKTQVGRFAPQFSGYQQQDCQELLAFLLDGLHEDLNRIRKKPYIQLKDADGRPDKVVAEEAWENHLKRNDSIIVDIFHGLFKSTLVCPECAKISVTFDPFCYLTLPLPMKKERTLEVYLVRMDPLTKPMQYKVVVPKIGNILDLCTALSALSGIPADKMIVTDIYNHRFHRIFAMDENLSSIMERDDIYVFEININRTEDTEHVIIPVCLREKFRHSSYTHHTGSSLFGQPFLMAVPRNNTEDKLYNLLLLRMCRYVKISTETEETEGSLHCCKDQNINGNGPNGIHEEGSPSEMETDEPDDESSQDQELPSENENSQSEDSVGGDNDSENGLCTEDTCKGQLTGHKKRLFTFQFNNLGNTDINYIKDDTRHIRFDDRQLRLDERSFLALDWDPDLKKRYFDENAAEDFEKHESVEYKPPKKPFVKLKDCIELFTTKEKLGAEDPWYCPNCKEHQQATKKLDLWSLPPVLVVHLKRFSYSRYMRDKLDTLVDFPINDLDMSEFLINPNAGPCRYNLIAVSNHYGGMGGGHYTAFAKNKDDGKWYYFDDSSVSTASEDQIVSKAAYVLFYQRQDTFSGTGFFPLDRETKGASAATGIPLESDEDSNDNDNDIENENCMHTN", "outline": "as §1"}, "USP16": {"target": "USP16 (UniProt Q9Y5T5)", "sequence (Q9Y5T5 whole entry, looked up)": "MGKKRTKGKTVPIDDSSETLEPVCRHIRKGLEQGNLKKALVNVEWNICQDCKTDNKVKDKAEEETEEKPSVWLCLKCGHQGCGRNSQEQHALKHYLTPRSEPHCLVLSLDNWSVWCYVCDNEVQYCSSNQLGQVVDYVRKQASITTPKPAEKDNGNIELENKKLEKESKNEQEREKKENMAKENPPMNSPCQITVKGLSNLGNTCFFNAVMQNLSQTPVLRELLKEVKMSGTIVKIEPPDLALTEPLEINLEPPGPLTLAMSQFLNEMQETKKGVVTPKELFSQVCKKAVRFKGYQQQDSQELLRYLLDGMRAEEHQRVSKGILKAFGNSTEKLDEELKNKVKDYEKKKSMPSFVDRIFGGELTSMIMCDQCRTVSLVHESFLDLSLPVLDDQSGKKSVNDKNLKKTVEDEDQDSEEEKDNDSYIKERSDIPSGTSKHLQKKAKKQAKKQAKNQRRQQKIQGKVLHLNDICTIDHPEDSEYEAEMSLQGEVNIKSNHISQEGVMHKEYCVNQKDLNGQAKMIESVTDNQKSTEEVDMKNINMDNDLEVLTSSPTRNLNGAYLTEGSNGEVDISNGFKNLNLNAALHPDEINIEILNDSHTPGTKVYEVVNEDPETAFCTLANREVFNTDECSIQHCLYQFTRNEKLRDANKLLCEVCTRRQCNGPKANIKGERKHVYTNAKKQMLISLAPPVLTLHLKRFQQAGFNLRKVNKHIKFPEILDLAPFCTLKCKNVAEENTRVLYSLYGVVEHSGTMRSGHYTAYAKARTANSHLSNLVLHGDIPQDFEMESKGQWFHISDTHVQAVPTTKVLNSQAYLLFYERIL", "outline": "as §1"}},
  "note": "Unmarked numbers belong to inactive results.",
  "data": [
    {"smiles": "O=C(CCl)NCc1noc(C2CC2)n1", "values": [
      {"measurement": "log2 ratio of Biotin-Ahx-Ub-VS probe labelling", "setting": "OTUD6B", "result": -0.344},
      {"measurement": "log2 ratio of Biotin-Ahx-Ub-VS probe labelling", "setting": "OTUD7B", "result": -0.572},
      {"measurement": "log2 ratio of Biotin-Ahx-Ub-VS probe labelling", "setting": "PRPF8", "result": -0.106},
      {"measurement": "log2 ratio of Biotin-Ahx-Ub-VS probe labelling", "setting": "PSMD7", "result": -0.219},
      {"measurement": "log2 ratio of Biotin-Ahx-Ub-VS probe labelling", "setting": "UCHL1", "result": "-1.67 (active)"},
      {"measurement": "log2 ratio of Biotin-Ahx-Ub-VS probe labelling", "setting": "UCHL3", "result": 0.307},
      {"measurement": "log2 ratio of Biotin-Ahx-Ub-VS probe labelling", "setting": "UCHL5", "result": -0.363},
      {"measurement": "log2 ratio of Biotin-Ahx-Ub-VS probe labelling", "setting": "USP10", "result": -0.164},
      {"measurement": "log2 ratio of Biotin-Ahx-Ub-VS probe labelling", "setting": "USP15", "result": -0.193},
      {"measurement": "log2 ratio of Biotin-Ahx-Ub-VS probe labelling", "setting": "USP16", "result": -0.127}
    ]}
  ]
}
